# Assay results as given in PubChem BioAssay.
# Values joined by “and” are separate entries in the source; they are usually repeats but may differ in a detail not shown here. Equal values may be shown once.
# Assay: sensitizers of A549 cells to miR-34 induction, primary screen, imaging, A549 dox-inducible miR-34, nuclei and caspase counts (AID 1347080); further: test concentration not given here
# Conditions: A549 miR-34 inducible, Hoechst nuclei count, 48 h; measured here: total cells without miR-34 induction
row,SMILES,cell count
1,CC(=O)N(CC(C)C(=O)O)c1c(I)cc(I)c(N)c1I (stereo not given),10500
2,Cc1cc(C(=O)NNCc2ccccc2)no1,10400
3,COc1ccccc1S(=O)(=O)Nc1ccc2c(c1)CN(C)C(=O)N2,6310
4,Cc1cc(C#N)cc(C)c1Oc1nc(Nc2ccc(C#N)cc2)nc(N)c1Br,4600
5,Nc1ncn(C2OC(CO)C(O)C2O)c(=O)n1 (stereo not given),3020
6,O=C1OC(CN2CCOCC2)CN1N=Cc1ccc([N+](=O)[O-])o1 (stereo not given),9900
7,CCC(=O)OCC(=O)C1(OC(=O)CC)[C@H](C)C[C@H]2[C@H]3[C@H]([C@@H](O)C[C@@]21C)[C@@]1(C)C=CC(=O)C=C1C[C@H]3Cl (stereo not given in full),7980
8,Cc1cc(C)c(Nc2ccnc(Nc3ccc(C#N)cc3)n2)c(C)c1,2590
9,CC(C)(C)C(=O)OCOC(=O)[C@@H]1N2C(=O)[C@@H](N=CN3CCCCCC3)[C@H]2SC1(C)C,10100
10,CNC(=O)c1c(I)c(C(=O)NCC(=O)Nc2c(I)c(C(=O)O)c(I)c(C(=O)NCCO)c2I)c(I)c(N(C)C(C)=O)c1I,9600
11,CNc1ncnc2c1ncn2[C@@H]1O[C@H](CO)[C@@H](O)[C@H]1O,9420
12,Nc1nc(=S)c2ncn([C@@H]3O[C@H](CO)[C@@H](O)[C@H]3O)c2[nH]1,2870
13,COc1ccc(CC(N)C(=O)NC2C(CO)OC(n3cnc4c(N(C)C)ncnc43)C2O)cc1 (stereo not given),796
14,O=c1ccn(C2OC(CO)C(O)C2O)c(=O)[nH]1 (stereo not given),9580
15,O=C1NCCN1c1ncc([N+](=O)[O-])s1,9920
16,CC=C1NC(=O)C2CSSCCC=CC(CC(=O)NC(C(C)C)C(=O)N2)OC(=O)C(C(C)C)NC1=O (stereo not given),768
17,CCC(=O)[C@@]1(C)[C@H](C)C[C@H]2[C@@H]3CCC4=CC(=O)C=C[C@]4(C)[C@H]3[C@@H](O)C[C@@]21C,7980
18,CN(C)CC(=O)Nc1ccc2[nH]c(=O)c3ccccc3c2c1,5310 and 8470
19,CC1OC(n2cc(F)c(=O)[nH]c2=O)C(O)C1O (stereo not given),6480
20,CC1(C)S[C@@H]2[C@H](NC(=O)COc3ccccc3)C(=O)N2C1C(=O)O (stereo not given in full) (tested in a mixture with another compound),9430

row,SMILES,cell count
1,Nc1ccn(C2OC(CO)C(O)C2(F)F)c(=O)n1 (stereo not given),1810
2,CC[N+](CC)(CC)CCC(O)(c1ccccc1)C1CCCCC1 (stereo not given),9350
3,CNCCC=C1c2ccccc2C=Cc2ccccc21,7910
4,Cc1cn(C2CC(N=[N+]=[N-])C(CO)O2)c(=O)[nH]c1=O (stereo not given),8330
5,CC(C=CC(=O)NO)=CC(C)C(=O)c1ccc(N(C)C)cc1 (stereo not given),918
6,NC(=S)NN=Cc1ncccc1N,1600
7,c1ccc(CNc2ncnc3nc[nH]c23)cc1,7640
8,O=C(O)C(O)C(O)C(O)C(O)C(=O)O (stereo not given) (tested in a mixture with another compound),9910
9,O=C1OC(C(O)CO)C(O)=C1O (stereo not given),7850
10,CC(C)(C#N)c1ccc(N2C(=O)OCc3cnc4ccc(-c5cnc6ccccc6c5)cc4c32)cc1,2620
11,CC1CN(c2c(F)c(N)c3c(=O)c(C(=O)O)cn(C4CC4)c3c2F)CC(C)N1 (stereo not given),8840
12,CCCCN(Cc1ccc(C(=O)NO)cc1)C(=O)Nc1ccccc1,4600
13,C[C@@H]1C[C@H]2[C@@H]3C[C@H](F)C4=CC(=O)C=C[C@]4(C)[C@@]3(Cl)[C@@H](O)C[C@]2(C)[C@H]1C(=O)COC(=O)C(C)(C)C,7580
14,O=c1[nH]cnc2c1ncn2C1OC(CO)C(O)C1O (stereo not given),8710
15,Cc1cc(C=CC#N)cc(C)c1Nc1ccnc(Nc2ccc(C#N)cc2)n1,6310
16,CCCC1C(=O)N2C(N(C)C)=Nc3ccc(C)cc3N2C1=O (stereo not given),10000
17,CCCCC[C@H](O)/C=C/[C@@H]1[C@@H](C/C=C\CCCC(=O)O)[C@@H](O)C[C@H]1O (tested in a mixture with another compound),9270
18,CC(Oc1cc(-c2cnn(C3CCNCC3)c2)cnc1N)c1c(Cl)ccc(F)c1Cl (stereo not given),6810 and 1700
19,O=C(O)c1cc2cccc([N+](=O)[O-])c2[nH]1,9040
20,O=c1[nH]c(=O)n(C2CC(O)C(CO)O2)cc1I (stereo not given),8200
